# Compounds with a hit are over-represented: about 3.7% of the library has one in this group of screens.
# GLP-1R agonist: qHTS of GLP-1 Receptor Agonists; Glucagon-like peptide 1 receptor (Homo sapiens), P43220; HEK293 GLP-1R CRE-luciferase, luminescence, 4-6 h; cells express a hypersensitive GLP-1R form; Potency, µM (highest dose often 45.6 µM), for the others: at the top dose activation, hits mostly activators; 380,000 compounds, 0.007% hits; AID 624172, 2012; also: % of control where 0% means no effect
# Target sequence (P43220 whole entry, looked up): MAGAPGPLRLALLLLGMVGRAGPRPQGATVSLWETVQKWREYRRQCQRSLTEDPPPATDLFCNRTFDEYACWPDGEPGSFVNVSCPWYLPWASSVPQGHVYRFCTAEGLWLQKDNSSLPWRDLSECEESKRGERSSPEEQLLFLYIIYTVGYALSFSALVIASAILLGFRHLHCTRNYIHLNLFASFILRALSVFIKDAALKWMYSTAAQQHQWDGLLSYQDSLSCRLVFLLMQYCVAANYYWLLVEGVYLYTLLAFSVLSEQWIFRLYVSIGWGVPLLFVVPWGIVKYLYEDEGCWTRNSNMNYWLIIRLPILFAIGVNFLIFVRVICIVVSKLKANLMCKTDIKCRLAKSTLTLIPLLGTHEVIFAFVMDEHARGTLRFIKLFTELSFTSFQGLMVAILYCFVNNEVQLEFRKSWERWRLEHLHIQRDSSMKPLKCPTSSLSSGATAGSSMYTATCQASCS
# GLP1R inv ag: qHTS of GLP-1 Receptor Inverse Agonists (Inhibition Mode); Glucagon-like peptide 1 receptor (Homo sapiens), P43220; HEK293 GLP-1R CRE-luciferase, luminescence, 24 h; GLP-1R form is constitutively active; Potency, µM (top dose mostly 38.3 µM), for inactives: at the top dose activity change, negative = inhibition, actives largely listed as inhibitors; 410,000 compounds, 1.6% hits; AID 624417, 2012; also: % is scaled to controls: 0 for no effect and ±100 for the full control effect; nearly all actives have a fitted effect of over 55% in size
#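 Inverse agonism was detected as reduced cAMP-driven luciferase luminescence after 24 h compound treatment. The cells were HEK293 clones expressing constitutively active human GLP-1R with the reporter. Reporter-only and GPR119 cell lines served as counterscreen controls.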
# ATXN2 expr inh: Primary qHTS for Inhibitors of ATXN expression | HEK-293 ATXN2-luciferase reporter, luminescence, 24 h | Potency, µM (titrated, usually from 57 µM), without a hit: at the top dose activity change, negative = inhibition, actives largely listed as inhibitors | 360,000 compounds, 0.72% hits; also: % is scaled to controls: 0 for no effect and ±100 for the full control effect; nearly all actives have a fitted effect of over 55% in size
#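 qHTS (up to 57 uM final) was run with 24 h compound exposure of reporter cells at 37 °C. Each well was multiplexed: SteadyGlo luminescence measured ATXN2-luciferase expression after a fluorogenic Gly-Phe-AFC viability readout (25 uM final).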
# TGFb SMAD3 inh: qHTS for Inhibitors of TGF-b. 410,000 compounds, 1.2% hits. Potency, µM (highest dose often 46.1 µM), without a hit: top-dose activity, negative = inhibition, most hits filed as inhibitors. AID 588855, 2011. HepG2 CAGA-GFP TGF-b/SMAD3 reporter, GFP fluorescence, 18 h; TGF-beta stimulated, 500 pg/mL final; also: % is scaled to controls: 0 for no effect and ±100 for the full control effect; nearly all actives have a fitted effect of over 65% in size
#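 Inhibition was scored as loss of TGF-beta-induced (500 pg/mL final, 18 hours, 37 degrees C) GFP in HEPG2 cells carrying a CAGA-GFP reporter, in DMEM with 1% FBS. Well GFP was summed per cell; Activity was normalised to unstimulated and stimulated DMSO wells, then concentration-response fitting.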
# HepG2 viability: qHTS for Inhibitors of TGF-b: Cytotox Counterscreen; Potency, µM (doses to about 46.1 µM), without a hit: top-dose activity change, negative = cytotoxicity, hits mostly cytotoxic; HepG2 CAGA-GFP viability, ATP luminescence, 18 h; 410,000 compounds, 0.76% hits
#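 CellTiter-Glo luminescence gave cytotoxicity after 18 hours at 37 degrees C. The cells were HepG2 CAGA-GFP in 1% FBS DMEM, stimulated with 500 pg/mL TGF-beta after compound addition. %Activity was normalised to no-cell wells (complete cell-killing) and DMSO (no toxicity), and curves were fitted and classified.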
# S2 tox: Viability Counterscreen for Primary qHTS for Inhibitors of ATXN expression | S2 cells (HEK-293 line with an ATXN2-luciferase reporter) viability, CellTiter-Fluor protease fluorescence, 24 h | Potency, µM (series often up to 56.7 µM), usual class: cytotoxic | 400,000 compounds, 0.49% hits; also: nearly all actives have a fitted effect of over 40% in size
# * marks the source's active call; other numbers are inactive results; i = inactive; ? = inconclusive; nt = no result shown; [ ] = remark or other dose. Calls follow the shape of the dose curve; as a rule, active = well fitted curve in the direction sought with a large enough effect; inconclusive = small, poorly fitted or top-dose-only effect, or another doubt; inactive = no such curve, though single readings can be large; an effect the other way counts as inactive or inconclusive. Potency is read from the fitted curve at half-maximal effect.
SMILES,GLP-1R agonist,GLP1R inv ag,ATXN2 expr inh,TGFb SMAD3 inh,HepG2 viability,S2 tox
COCC(=O)Nc1cc(C(=O)NC2CCCc3ccccc32)c2c(c1)nc(-c1ccncc1)n2C (stereo not drawn),nt,nt,nt,nt,nt,i
CC[N+](C)(C)c1ccc(/C=C/c2ccncc2)cc1,nt,nt,nt,35%,-16%,nt
OC[C@H]1O[C@@H](OCCc2ccc(O)cc2)[C@H](O)[C@@H](O)[C@H]1O,nt,nt,-18%,nt,nt,i
Cc1c(C(=O)N2CCCC(c3ccccc3)C2)sc2ncnc(NCCc3ccccn3)c12 (stereo not drawn),nt,nt,nt,nt,nt,i
Cc1ccc(N/C(N)=N/c2nc(C)cc(N3CCCCC3)n2)c(C)c1,-3%,?,22µM*,?,-22%,?
CC(C)c1ccc(OCc2cccc(C(=O)N/N=C/c3cccnc3)c2)cc1,16%,-69%,11µM*,-9%,-32%,i
Cc1ccc(SCC(CC(C)C)N2CCN(C)CCC2=O)cc1 (stereo not drawn),nt,nt,nt,-7%,-21%,nt
CC(C)CC(C(=O)Nc1oc(-c2ccccc2)c(-c2ccccc2)c1C#N)N1C(=O)c2ccccc2C1=O (stereo not drawn),-8%,10µM*,-3%,?,-24%,i
NNC(=O)c1ccc(OCC2CC(c3ccc(Cl)cc3)=NO2)cc1 (stereo not drawn),3%,13µM*,-33%,?,13µM*,i
O=C(NCc1cccnc1)c1ccc(-c2ccc(Cl)cc2)o1,-3%,18%,nt,?,-29%,i
COCCCNC(=O)c1ccc2c3c(onc13)-c1ccccc1C2=O,-46%,10%,?,3.2µM*,-107%,nt
COc1ccc(Cl)cc1NC(=O)Nc1cccc([N+](=O)[O-])c1C,0%,?,20µM*,?,-2%,?
CC12CCC(C(=O)NNc3ccc([N+](=O)[O-])cc3)(CC1=O)C2(C)C (stereo not drawn),-8%,8.9µM*,nt,16%,-5%,i
COc1ccc(-c2[nH]ncc2CN2CCCC(C(=O)c3ccc(OC)cc3OC)C2)cc1 (stereo not drawn),9%,?,nt,-3%,0%,i
Cc1ccc2c(=O)c3cccc(CC(=O)O)c3oc2c1C,nt,nt,24µM*,nt,nt,nt
CCOc1ccc(CCN2C(=S)N([C@@H](Cc3ccc(O)cc3)CN3CCC[C@@H]3CN3C(=S)NC[C@@H]3Cc3ccccc3)C[C@@H]2CC(C)C)cc1,-2%,?,-3%,-9%,-22%,?
CN(C)CCNC(=O)c1cc2sc3ccccc3c2s1,2%,3.2µM*,-6%,-2%,-13%,?
CNc1ccc(Br)cc(C(=O)/C=C/c2cc(OC)ccc2OC)c1=O,-8%,?,?,16µM*,-80%,nt
CCCCc1ccc(NC(=O)Nc2cccnc2)cc1,-3%,7.1µM*,34%,-27%,-42%,i
COC(=O)CSc1nc(Cc2ccccc2)nc2ccccc12,14%,-22%,nt,1%,17%,i
Cc1nc2c(C(=O)NC(C)c3ccccc3)cnn2c(C)c1Cc1ccccc1 (stereo not drawn),nt,?,nt,-10%,13µM*,nt
CCN1CCCC1CNCc1cc2ccc(SC)cc2nc1-c1cc(OC)ccc1OC (stereo not drawn),nt,nt,nt,nt,nt,i
CC(=O)c1ccc(N2CCN(C(=O)COc3ccc4c(c3)CCC4)CC2)cc1,6%,-15%,?,1%,7%,?
